Screening results: PubChem, National Center for Advancing Translational Sciences (NCATS)
D2 PAM-1: positive allosteric modulators of human D2 dopamine receptor; P14416; HEK293 T-REx D2, calcium flux, EC20 dopamine potentiation; potentiation, % at 10 µM; 340,000 compounds, 0.34% hits; AID 485347;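 active = potentiation over 3 SD above the plate norm, cut at about 30% in these data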
Target sequence (P14416 whole entry, looked up): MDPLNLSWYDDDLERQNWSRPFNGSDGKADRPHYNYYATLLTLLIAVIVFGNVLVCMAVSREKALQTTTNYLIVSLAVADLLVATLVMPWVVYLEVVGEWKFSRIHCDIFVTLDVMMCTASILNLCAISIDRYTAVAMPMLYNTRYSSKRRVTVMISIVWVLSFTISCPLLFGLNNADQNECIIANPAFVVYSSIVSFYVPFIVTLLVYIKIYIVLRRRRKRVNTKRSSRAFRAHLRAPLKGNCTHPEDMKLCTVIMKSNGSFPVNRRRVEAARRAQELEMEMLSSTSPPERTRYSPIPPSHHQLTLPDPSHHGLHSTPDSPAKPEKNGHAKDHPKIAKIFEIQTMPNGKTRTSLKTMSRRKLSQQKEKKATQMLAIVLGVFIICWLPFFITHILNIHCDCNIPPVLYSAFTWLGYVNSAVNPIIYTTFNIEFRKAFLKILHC
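Potentiation of an EC20 dopamine calcium response measured kinetically over 180 s, after a preceding 180 s compound-only read flagging agonists. Cells: inducible Hek293 Trex D2 line, 4000/well, cultured overnight at 30 C before dye loading.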
D2 ag-1: activates the human D2 dopamine receptor; P14416; AID 624465; activation, % (no concentration beside the values); 360,000 compounds, 0.084% hits; DiscoveRx PathHunter D2 beta-arrestin, luminescence, 90 min; 100% = 57 uM dopamine signal; in the data active = activation above about 40%
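DiscoveRx PathHunter D2 beta-arrestin cells (2,100/well) attached overnight, then compound-stimulated 90 min at 37 C in HBSS/10 mM HEPES/0.1% Tween-20 buffer; beta-galactosidase complementation read by luminescence after 1 h at ambient temperature. Dopamine 57 uM final (EC100) as control.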
D2 PAM-2: positive allosteric modulators of human D2 dopamine receptor; DiscoveRx D2 beta-arrestin cells, luminescence, 90 min; 100% = 57 uM dopamine signal; potentiation, % (no concentration beside the values); 360,000 compounds, 0.23% hits; in the data active = potentiation above about 50%
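PathHunter D2 cells, attached overnight at 37 deg C, received compound in DMSO plus dopamine at EC20 (50 nM final) for 90 min at 37 deg C. Beta-arrestin recruitment was read as luminescence after 1 h with detection reagent at ambient temperature.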
D2 antagonist: antagonizes the human D2 dopamine receptor | P14416 | HEK293 TREx D2 cells, calcium flux, dopamine EC80 | inhibition, % at 10 µM | 340,000 compounds, 2% hits | AID 485344; in the data active = inhibition above about 30%; inactive = below that, where a call was filed
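Cells plated overnight at 30 C with tetracycline; no-wash calcium dye, 30–90 min RT; 10 s baseline; compound pinned; 180 s read; EC80 dopamine added; another 180 s read.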
D2 ag-2: D2 dopamine receptor (human) agonism; HEK293 T-REx D2 cells, calcium flux agonist mode; activation, % at 2 µM; 340,000 compounds, 0.53% hits;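 active = activation over 3 SD above normal in the single-dose calcium agonist read, cut at about 30% in these data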
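Agonism is scored from calcium flux in a force-coupled, inducible HEK293 cell line expressing D2, read kinetically for 180 s after compound addition against dopamine controls.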
A number is an active result; - = inactive; . = no result given. Most compounds without a hit are left out; they make up all but 2.4% or so of the library.

SMILES	D2 PAM-1	D2 ag-1	D2 PAM-2	D2 antagonist	D2 ag-2
O=C(NNC(=O)c1ccccc1Br)c1ccccc1Cl	-	-	-	-	-
CCOc1ccc(NC(C)=O)cc1[N+](=O)[O-]	-	-	-	-	-
C=CCn1c(O)c(N=NC(=S)Nc2ccccc2F)c2ccccc21	-	-	-	68	-
O=C(Nc1cccc(F)c1)c1ccccc1	-	-	-	-	-
O=C(Nc1ncccn1)c1cc([N+](=O)[O-])cc([N+](=O)[O-])c1	-	-	54	-	-
O=C(OCCN1C(=O)c2cccc3c(N4CCOCC4)ccc(c23)C1=O)c1cccc(Cl)c1	-	-	-	35	74
COc1ccc(C(=O)C2CCCN(Cc3cn[nH]c3-c3ccc(F)cc3)C2)cc1OC (centres undefined)	-	-	-	-	-
Cc1cc(C)n2nc(SCc3nnc(-c4ccccc4Br)o3)nc2n1	44.5	-	-	-	-
CC(NC(=O)CN(C)CC(=O)Nc1ccccc1Br)c1ccccc1 (centres undefined)	-	-	-	-	-
CC1CCCC(C)N1CCCNC(=O)c1ccc2nc(N3CCOCC3)sc2c1 (centres undefined)	-	-	-	.	.
CC(=O)N1CCC2(CC1)C(C#N)=C(N)Oc1c2sc2nc(C)cc(C)c12	-	-	-	-	-
O=C(NCC(O)COc1ccc([N+](=O)[O-])cc1)Nc1ccccc1 (centres undefined)	-	-	-	-	-
Cc1ccc(C(=O)N/N=C\c2ccccc2[N+](=O)[O-])cn1	.	-	-	-	-
O=C(NCc1ccccc1Cl)C1CCCN(C(=O)c2cnn(-c3ccc(F)cc3)c2-n2cccc2)C1 (centres undefined)	-	.	.	.	-
CCOc1ccc(CNC(=O)CN2C(=O)CCn3nc(-c4cn(C)c5ccccc45)cc32)cc1OC	-	.	.	.	-
COc1cccc(-c2nnc(SCC(=O)NC3CCS(=O)(=O)C3)n2C)c1 (centres undefined)	-	-	-	39	-
Cc1ccc(N2C(=O)C(CC(=O)Nc3cccc(F)c3)N(CCc3ccccc3F)C2=O)cc1 (centres undefined)	-	.	.	.	.
O=S(=O)(N/N=C/c1ccc(N2CCOCC2)cc1)c1ccc(Br)cc1	30.9	-	-	-	-
C=CCN1C2CCCC1CC(NC(=O)Nc1cccc(C(C)=O)c1)C2 (centres undefined)	-	-	-	33.2	-
COc1ccc(CN2CCN(CCCc3ccccc3)CC2)c(OC)c1	-	.	.	-	-
COc1ccc(S(=O)(=O)NC(C)C(=O)N2CCCC2)cc1Cl (centres undefined)	-	-	-	-	-
CCOCCCNC(=O)c1cc(C)nn1-c1ccccc1	-	-	-	36	-
O=C(Nc1ccc(Nc2ccccc2)cc1)c1cccc(F)c1	32	-	-	-	-
Cc1ccc(NC(=O)c2ccc(CSc3nccc(C)n3)cc2)cc1	-	-	-	31.1	-
CCCc1cnc2c(c1SCc1ccc(C(F)(F)F)cc1)c(=O)n(C)c(=O)n2C	-	.	.	.	-
SMILES	D2 PAM-1	D2 ag-1	D2 PAM-2	D2 antagonist	D2 ag-2
CCOC(=O)C1CCN(Cc2cc(C(C)C)c(O)c(C(C)C)c2)CC1	-	-	-	45	-
Oc1ccccc1NCC(O)Cn1ccc2ccccc21 (centres undefined)	-	-	57.7	-	-
COc1ccc2nc(N=NC3=C(O)CC(C)(C)CC3=O)sc2c1	-	-	-	33.7	-
COCCNC(=O)CN(c1cc(Cl)ccc1OC)S(=O)(=O)c1ccc(C)c([N+](=O)[O-])c1	-	-	-	59	-
COc1ccc(CN(Cc2ccco2)C(=O)COc2ccccc2OC)cc1	-	.	.	.	-
COc1ccc(-c2nc(CN3CCN(C(=O)c4ccco4)CC3)c(C)o2)cc1OC	-	-	-	-	-
CC(C)(C)n1nnnc1CN1CCN2CCCC2C1 (centres undefined)	-	-	-	37	-
COc1ccccc1C(=O)Nc1ccccc1OCc1cc(=O)n2cc(C)sc2n1	-	.	.	.	-
COC(=O)C1CSC2c3ccccc3C(=O)N12 (centres undefined)	.	-	-	.	.
NS(=O)(=O)c1ccc(NC(=O)CSc2nc3ccccc3n2-c2ccccc2)cc1	-	-	-	31	-
COC(=O)c1[nH]c2cccc(OC)c2c1NC(=O)CCN1CCC(C(N)=O)CC1	-	.	.	-	-
O=C(NCCSCc1ccco1)Nc1cc(Cl)cc(Cl)c1	-	-	-	30	-
Cc1ccc(S(=O)(=O)Nc2ccc(-c3ccc(N4CCCCCC4)nn3)cc2)c(C)c1	-	.	.	.	-
CCOc1ccc(/C=C/c2nc(C#N)c(NC(C)c3ccccc3)o2)cc1 (centres undefined)	-	.	.	.	-
O=C(c1cccc(Cl)c1)N1CCN(Cc2ccncc2)CC1	-	-	-	-	-
CC(C)n1cnc2c(N(C)c3ccccc3)nc(N(CCN(C)C)Cc3ccccc3)nc21	-	-	-	34	-
c1ccc(-c2cnc(SCCN3CCOCC3)n2CC2CCCO2)cc1 (centres undefined)	-	-	-	34	-
CC(C)c1ccc(NC(=O)CN2C(=O)COc3ccc(S(=O)(=O)N4CCCCC4)cc32)cc1	-	.	.	.	-
CCOc1ccccc1NC(=O)Cn1c(=O)n(CCCC(=O)NCCc2ccc(C)cc2)c(=O)c2ccccc21	.	.	.	.	-
O=C(COC(=O)c1ccc(F)c(S(=O)(=O)N2CCOCC2)c1)c1ccc(Cl)cc1	-	-	-	-	-
CN(CCOc1ccc(Cl)cc1)CC(O)c1ccccc1 (centres undefined)	-	-	-	-	-
Cc1cc(NC(=O)c2cc(-c3ccco3)on2)nn1Cc1ccc(Cl)cc1	-	-	-	-	32
COc1cccc(O)c1CN1CCCC(C(=O)c2cccc(C(F)(F)F)c2)C1 (centres undefined)	-	-	-	49	-
COc1ccc(N(CC(=O)Nc2cc(C)cc(C)c2)S(=O)(=O)c2ccccc2[N+](=O)[O-])c(OC)c1	-	-	-	53	-
CC(=O)Nc1ccc(NC(=O)CN2CCN(c3cccc(C(F)(F)F)c3)CC2)cc1	-	-	-	-	-
CC12CCC(C(=O)N(CSC(=S)N/N=C\c3ccccc3Cl)C1=O)C2(C)C (centres undefined)	-	-	-	-	-
COc1ccc(Cn2c(=O)n(Cc3ccco3)c(=O)c3oc4ccccc4c32)cc1	-	.	.	.	.
O=C(c1ccccc1)c1c2c(cc3sc4ccccc4[n+]13)-c1cccc3cccc-2c13	-	-	-	44	60
CCCCOc1ccc(S(=O)(=O)NNC(=O)c2cc3ccccc3o2)cc1	-	-	-	44.2	-
O=C(NC1CCCCC1)c1ccc(CS(=O)(=O)Cc2ccccc2F)o1	-	-	-	44	-
